# From the supplement of paper PMC6555819
# Legend:
# Assay in all cases: PBM binding z-score (relative to random genomic background probes); higher = stronger binding; sequences stand for … in GC…GCGATTGACAGCGTAGAATGAAGG
# [1] = test system: RARb homodimer (NR concentration 270 nM)
# Summary of the method: (§1)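 Ligand-free nuclear receptor dimers were bound for 1 h to custom Agilent 4×180K protein-binding microarrays. Detection used antibodies against each partner (one per run). Binding z-scores rest on regression-normalized fluorescence, with random background probes as the reference.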
# [2] = test system: RARg:RXRa (NR concentration 270 nM, RXRa partner concentration 90 nM)
# Summary of the method: as §1
# [3] = test system: RARg homodimer (NR concentration 270 nM)
# Summary of the method: as §1
# [4] = test system: RXRa DBDmut IVT, anti-RXR (DBD mutation: RXRa K156A/R161A, NR concentration 90 nM)
# Summary of the method: as §1
# [5] = test system: RXRa homodimer (NR concentration 180 nM)
# Summary of the method: as §1
# [6] = test system: THRa:RXRa (NR concentration 90 nM, RXRa partner concentration 90 nM)
# Summary of the method: as §1
# [7] = test system: THRa homodimer (NR concentration 90 nM)
# Summary of the method: as §1
# [8] = test system: VDR homodimer (NR concentration 270 nM)
# Summary of the method: as §1
Sequence,PBM binding z-score [1],PBM binding z-score [2],PBM binding z-score [3],PBM binding z-score [4],PBM binding z-score [5],PBM binding z-score [6],PBM binding z-score [7],PBM binding z-score [8]
CCTGCTAGGTCAATGGTCAGCCAAAGCAGCTCGC,3.05,3.38,4.35,1.48,2.23,2.06,0.619,-0.16
CATACTGGGCCATCAGGTCATTGATATCAACGTT,2.78,2.53,2.08,0.904,1.61,3.29,3.27,2.38
CTCGAATGGTCGTGCTCAGGTGAGTATACCAAAC,0.249,-0.157,-0.12,-0.0041,-0.189,1.11,0.835,-0.378
TCACATAGGTAATACAGGTGAAAGTCGGCATCTA,0.573,0.559,0.535,1.35,1.14,0.928,-0.0751,-0.296
TAGCCTAGGTCATGGGCTAGTATACCACGCGAAC,2.79,4.26,4.32,-0.132,3.45,3.07,0.81,0.156
TTACCAAGGTGAGCTGAGGTAGTTGATCCAACTC,0.264,-0.0541,0.00581,-0.913,-0.0499,3.02,0.0435,-0.88
CCTACTGGGCCAAGATCATTGATCAGTCAAAGCA,-0.51,-0.246,-0.13,-0.666,-0.589,-0.314,-0.633,-0.179
AAAGACAGGTGAGTGAAGGTAACTCAGCTGGACG,0.159,0.293,0.488,-0.545,0.374,1.86,-0.204,-0.128
ATCTCTTGGTAACAAGTTCAGTGAAAGAGAGGAC,1.67,0.629,1,1.09,0.531,0.831,0.489,2.61
TCTTGTAGATCAAGCAGGTTACGAAAGCCTGAGT,0.377,0.206,-0.118,0.652,0.618,0.537,-0.421,-0.206
CGTCCAAGGTCAGGGTCAGTGAAAGAGACTCGAA,4.57,5.67,6.48,2.75,5.14,3.9,2.66,2.19
CGAACTAGGTCATTGACAGGACAGTGATTAGTAA,2.83,4.5,4.52,2.49,2.47,2.9,1.05,1.52
CGTCCAAGGTCATAGGAGGCCAGTGAAGACAGAT,4.11,5.88,5.84,3.97,5.41,4.9,2.32,3.03
CCTGCTAGGTCAATGGTCAGGTAAAGCAGCTCGC,2.93,3.45,4.27,1.52,2.28,2.65,1.34,0.248
TTAGACAGGTGAAGGTAACTCAGGTACGCAGTCG,0.861,0.559,0.81,-0.329,0.753,1.48,0.377,0.53
ATATGTAGGTTACATCCGGGTCATTTAGGCTATG,2.76,3.59,1.81,1.21,3,3.7,2.55,2.98
TCATCTAGGTAAACAGGTGAAAGTCCGTAAGTTA,0.582,0.394,0.147,1.26,0.645,0.888,0.459,0.0533
AGAATGAGGTTATTCGTAGATCAGGGAAGAAAGT,0.677,1.86,0.782,2.5,2.29,2.32,0.475,1.07
AGTCAAAATTCATCTAGGTAACGTAAGATATGCT,-0.349,0.038,0.342,0.0782,-0.00435,0.538,0.0978,-0.296
ATCTCTAGGTTACCAAGTTCAGTGAATGCCGAAC,2.58,1.88,1.79,1.48,1.26,1.97,1.14,3.3
TCTTGTAGGTCAGCAGGTTAAGAAAGCTGGCCAA,3.05,4.48,4.43,0.785,3.23,1.97,-0.325,0.0594
CGTCCAAGGTCAAGGTCAGGGAAAGAGACTCGAA,5.45,7.09,7.87,3.81,7.17,4.53,3.82,3.37
ATCGAAAGGTCGACGAGGTGAGTATCCACCGTTT,2.9,4.16,4.03,1.27,4.38,3.78,1.01,0.828
CGTCCAAGGTCAATGCTAGGTCATTGAAAGCATT,4.92,7.82,7,3.83,6,4.65,3.74,4.05
GATACAGGGTCAGGGCCAGAGTACGCGTATTGAT,3.15,4.29,4.19,0.901,4.15,2.89,0.838,1.2
ACTAGCAGGCCAACTTTGGGTCACTCAAACAAAG,2.34,2.46,1.61,-0.27,0.885,2.62,1.19,0.371
CATACAGGTTCAGCTAGGCCAGAGTAGGGACGGC,0.871,1.01,1.03,2.89,1.41,1.05,0.0311,2.65
GGAACGAGGGCATTCGGGTTGATAGCATGGCGAT,0.654,1.05,1.55,3.18,0.826,2.68,0.0871,4.11
